Common to all, as to assay type: functional
Assay [1] concerns the target Solute carrier family 2, facilitated glucose transporter member 1 (Homo sapiens) (UniProt P11166). Nature of the assay: ST_JUDE_LEISH: Cytotoxicity at 2uM final concentration against transgenic Leishmania Mexicana promastigotes LmGLUT1 that are glucose transport deficient and complemented with the human glucose transporter GLUT1. Activity is measured by DNA content using SYBR green in vitro.

Assay [2] addresses Hexose transporter 1 (Plasmodium falciparum) (UniProt O97467). Put plainly: ST_JUDE_LEISH: Cytotoxicity at 2uM final concentration against transgenic Leishmania Mexicana promastigotes LmPfHT that are glucose transport deficient and complemented with the Plasmodium falciparum hexose transporter. Activity is measured by DNA content using SYBR green in vitro.
Assay [3] deals with Glucose transporter (Leishmania mexicana) (UniProt O61059). Put plainly: ST_JUDE_LEISH: Cytotoxicity at 2uM final concentration against transgenic Leishmania Mexicana promastigotes LmGT2 that are glucose transport deficient and complemented with the L. Mexicana glucose transporter 2. Activity is measured by DNA content using SYBR green in vitro.

The structures appear in SMILES notation.

Sequence of Solute carrier family 2, facilitated glucose transporter member 1 (Homo sapiens) (P11166 whole entry): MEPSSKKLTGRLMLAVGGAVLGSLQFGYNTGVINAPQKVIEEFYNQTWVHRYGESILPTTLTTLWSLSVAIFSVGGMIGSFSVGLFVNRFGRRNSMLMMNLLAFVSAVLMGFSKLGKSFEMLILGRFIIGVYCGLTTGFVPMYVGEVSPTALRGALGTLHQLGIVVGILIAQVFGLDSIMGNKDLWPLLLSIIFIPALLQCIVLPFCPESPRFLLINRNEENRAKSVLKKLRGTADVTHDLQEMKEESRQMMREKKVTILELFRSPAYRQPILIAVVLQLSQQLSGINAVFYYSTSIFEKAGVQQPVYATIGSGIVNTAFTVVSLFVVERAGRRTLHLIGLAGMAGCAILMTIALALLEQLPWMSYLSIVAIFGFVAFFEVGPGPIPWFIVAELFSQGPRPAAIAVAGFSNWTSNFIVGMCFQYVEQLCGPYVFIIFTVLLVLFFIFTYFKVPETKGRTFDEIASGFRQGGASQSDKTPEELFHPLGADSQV

As to `CCNC(=O)c1ccc2c(c1)c(C)c(C)n2Cc1ccc(F)cc1`, the figures for the inhibition in assay [1], in assay [2] and in assay [3] were 0.6%, -0.64% and 1.15%, respectively.

`CN1CCC(N(C)C(=O)C=Cc2cn(-c3ccccc3)nc2-c2cc3ccccc3o2)CC1`: the inhibition was 3% in assay [1], 1.17% in assay [2] and -0.25% in assay [3].

As to `CCCCCn1c(Sc2ccc(C#N)c([N+](=O)[O-])c2)nnc1-c1ccccc1`, the inhibition worked out at 8.41% in assay [1], 9.62% in assay [2] and 4.33% in assay [3].

In the case of `CCCCCCCCc1c(C)nc(C)c(Br)c1O`, the inhibition in assay [1] was 0.75%; in assay [2] it was -0.72%; in assay [3], -0.12%.

Turning to `COc1ccc(Cl)cc1NC(=O)Nc1ccnc2ccccc12`, the inhibition in assay [1] is 14.6%; in assay [2] it was 13.4%; in assay [3] it was 6.32%.

In the case of `COc1cc2c(cc1N1CC(C)NC(C)C1)N(C(=O)c1ccc(-c3ccc(-c4ncc[nH]4)cc3C)cc1)CC2` (stereo not given), the inhibition in assay [1] was determined as 2.21%; in assay [2], 1.1%; in assay [3], 3.39%.

With `COc1ccc(-n2cc(C(=O)c3cc(Br)ccc3O)cc(C#N)c2=O)cc1Cl`, the inhibition in assay [1] was determined as 3.4%; in assay [2], 1.9%; in assay [3], 0.95%.

Consider `CCc1nc2nc(C)cc(Nc3ccc4c(c3)OCCO4)n2n1`, for which the inhibition was 2.89% in assay [1], 4.78% in assay [2] and -3.9% in assay [3].

Turning to `COc1cc(Nc2nccc(N3CCC(NC(=O)Nc4ccc5c(c4)OCO5)C3)n2)cc(OC)c1OC` (stereo not given), the inhibition was found to be 11.1% in assay [1], 6.84% in assay [2] and 8.87% in assay [3].

Take `COc1cccc2cc(C(=O)N[C@@H](CC(C)C)C(=O)NC3CC[C@@H](C)N(C(=O)Nc4ccncc4)CC3=O)oc12` (stereo not given in full): the inhibition in assay [1] amounted to 9.49%; in assay [2], 4.38%; in assay [3], 3.24%.

In the case of `O=C(Cc1ccc(NC(=O)c2ccc(O)c(-c3ccc(Cl)c(Cl)c3)c2)cc1)NCc1cccc(C(F)(F)F)c1`, the inhibition stood at 2.33% in assay [1], 2.65% in assay [2] and 1.16% in assay [3].

Regarding `Cc1ccc2nc(C)cc(Nc3ccccc3O)c2c1`, the results for the inhibition in assay [1], in assay [2] and in assay [3] were -0.76%, -1.41% and -1.03%, respectively.

Consider `Cc1cccc2nc(-c3cccc(-c4cccc(NC(=O)Nc5ccccc5)c4)c3)[nH]c12`, for which the inhibition amounted to 3.85% in assay [1], 3.36% in assay [2] and 3.26% in assay [3].

Take `O=C(/C=C/C=C/c1ccc(Cl)c(Cl)c1)NCCCCCN1CCCC2CCCCC21` (stereo not given): the inhibition was 13.3% in assay [1], 12.3% in assay [2] and 13.2% in assay [3].

Regarding `NC(=O)c1ccsc1NC(=O)CNC(c1ccccc1)c1ccc(Cl)cc1` (stereo not given), the inhibition in assay [1] is 6.13%; in assay [2], 2.82%; in assay [3], 1.74%.

For `CCc1sc(N2CCN(C)CC2)nc1C(=O)NCCc1ccc(Cl)c(Cl)c1`, the figures for the inhibition in assay [1], in assay [2] and in assay [3] were 4.62%, 3.9% and 3.6%, respectively.

As for `COc1ccc2sc(CNCCCNc3cc(=O)c4ccccc4[nH]3)c(Cl)c2c1`, the inhibition in assay [1] turned out to be 3.04%; in assay [2], 3.59%; in assay [3], 4.49%.

As for `Cn1ccnc1CNC(=O)c1ccc(-c2cccc(-c3nc4cc(F)ccc4[nH]3)c2)cc1`, the inhibition was -2.64% in assay [1], 0.96% in assay [2] and 1.38% in assay [3].

Regarding `Clc1cc(Nc2ncnc3sc(C#Cc4ncc[nH]4)cc23)ccc1OCc1ccccn1`, the inhibition is -0.91% in assay [1], 5.1% in assay [2] and -0.27% in assay [3].

For the compound `O=[N+]([O-])c1ccc(C=NNc2nc(Nc3ccccc3)nc(Nc3ccccc3)n2)o1`, the inhibition in assay [1] worked out at 13.4%; in assay [2], 18.9%; in assay [3], 2.58%.

With `CCn1c2ccccc2c2cc(C=NN=c3cc(C)[nH]c4ccccc34)ccc21`, the inhibition in assay [1] came to 4.76%; in assay [2], 6%; in assay [3] it was 0.19%.

Take `Brc1ccsc1-c1nc(NCCC(c2ccccc2)c2ccccc2)no1`: the inhibition in assay [1] is -0.74%; in assay [2], 0.55%; in assay [3] it was 0.06%.

With `C(=Cc1ccccc1)C=NN=c1cc[nH]c2ccccc12`, the inhibition was -0.05% in assay [1], 1.5% in assay [2] and -2.14% in assay [3].

In the case of `O=C(Nc1nc(-c2ccccn2)cs1)c1ccc(S(=O)(=O)N2CCc3ccccc32)cc1`, the inhibition stood at 9.61% in assay [1], 15.1% in assay [2] and 2.63% in assay [3].

Regarding `Cc1ccc(Nc2nc(C)cc(NC3CCN(C)CC3)n2)cc1`, the inhibition in assay [1] turned out to be 1.14%; in assay [2], 3.12%; in assay [3], 5.43%.

For the compound `Oc1ccc2ccccc2c1CNCCC1CCCCC1`, the values for the inhibition in assay [1], in assay [2] and in assay [3] were 0.07%, 0.52% and 1.73%, respectively.

As to `O=C(/C=C/c1ccc(Cl)c(Cl)c1)NC1CCC(CN2CCC(c3nc4cc(O)ccc4[nH]3)CC2)CC1` (stereo not given), the inhibition in assay [1] stood at 2.81%; in assay [2], 3.99%; in assay [3], 2.71%.

Regarding `COc1ccc(CNCc2ccc(-c3ccc(-c4nc5ccccc5[nH]4)cc3)cc2)cc1`, the inhibition was 17.8% in assay [1], 14.9% in assay [2] and 10.5% in assay [3].

`COc1ccc(C2C(C(=O)OC3CCCCC3)=C(C)NC3=C2C(=O)CCC3)cc1Br` (stereo not given): the inhibition is 0.38% in assay [1], -0.1% in assay [2] and 1.36% in assay [3].

In the case of `Cc1cc(=NN=Cc2ccc(F)cc2)c2ccc(C(F)(F)F)cc2[nH]1`, the inhibition in assay [1] came to 3%; in assay [2], 4.59%; in assay [3] it was 1.74%.

Regarding `C=CCOC(=O)N1CCC(CNCc2ccc(-c3cccc(-c4nc5cc(F)ccc5[nH]4)c3)cc2)C1` (stereo not given), the inhibition in assay [1] stood at 1.77%; in assay [2], 2.36%; in assay [3], 3.88%.

On to `Cn1ccnc1-c1nc2ccccn2c1NCC(=O)Nc1ccccc1N1CCCCC1`, for which the figures for the inhibition in assay [1], in assay [2] and in assay [3] were -1.68%, -2.15% and 0.02%, respectively.

Take `COc1ccc2ccc(OC)c(CNCCCCCCNCc3c(OC)ccc4ccc(OC)cc34)c2c1`: the inhibition in assay [1] worked out at 5.41%; in assay [2] it was 9.06%; in assay [3], 4.72%.

Take `Nc1nccc2ccc(-c3ccsc3)cc12`: the values for the inhibition in assay [1], in assay [2] and in assay [3] were 5.2%, 3.92% and 4.09%, respectively.

Turning to `COc1ccc(-c2cnc3ccc(NCCCO)nn23)cc1OC`, the inhibition in assay [1] was -0.63%; in assay [2], 0.58%; in assay [3], 1.14%.

Values taken from ChEMBL document CHEMBL3433997, “St. Jude Leishmania screening dataset” (2016).
